Data: ChEMBL document CHEMBL4513216, “Probing the Open Global Health Chemical Diversity Library for Multistage-Active Starting Points for Next-Generation Antimalarials” (ACS Infect Dis, 2020)
The whole screen tested about 65,000 compounds, of which about 2,100 (3.2%) showed an effect of 50% or more. The median lay at about -52%. Many of the other results were omitted from the sample, so strong results are more common in it than they were.

tested on: Plasmodium falciparum; assay: Screen against P. falciparum Asexual Blood Stage (ABS), at 5uM; assay type: functional, Dd2; details: tested at 5 uM

SMILES	INHIBITION [%]
CC(NCCCN1CCCC1=O)c1ccc(F)cc1N(C)C (stereo not drawn)	-24.45
CC(C)(C)C1CCC(NCCN2CCOCC2)CC1 (stereo not drawn)	56.3
CCOCC1CCN(C(=O)Nc2ccc3c(c2)CCCN3C)C1 (stereo not drawn)	58.9
COc1cccc(CNCc2ccnc(N3CCOCC3)c2)c1OC	-35.6
Cc1cc(=O)n2nc(Oc3cccc(I)c3)sc2n1	56.4
CN(C)CC(=O)N1CCC2(CC(=O)N(c3cccc(C#N)c3)C2)C1 (stereo not drawn)	-30
CN(Cc1ccco1)C1CCC12CCN(C(=O)c1ccnnc1)CC2 (stereo not drawn)	53.3
CCc1n[nH]c(C2CN(C(=O)c3ccnc(N(C)C)c3)CCO2)n1 (stereo not drawn)	-77.2
Cc1cc(N2CCCC(O)(CN(C)C)CC2)nc(-c2ccccc2)n1 (stereo not drawn)	57.4
Cc1cnn(C2CN(CC(=O)NCCCc3ccccc3)C2)c1	-108
CC(C)CNC(=O)[C@H]1C[C@H]2CN(C(=O)Nc3ccc(F)cc3)C[C@@H]1O2	-5.8
COc1ccc(C[C@H]2CN(c3cc(OC)ncn3)CC[C@@H]2OC)cc1	-0.505
c1ccc(CN2CCc3c(COCc4ccncc4)cncc3C2)nc1	-14.6
Cc1ccc(C(=O)N2Cc3ccccc3OC3(CCOCC3)C2)cn1	-43.5
CCN(C)C[C@@H]1CN(C(=O)c2cc(C(F)(F)F)n[nH]2)C[C@@H]1CO	-5.31
N#Cc1cn(C2CC2)c(=O)n(CC(O)c2ccc(F)cc2)c1=O (stereo not drawn)	44.7
COc1cccc(CCC2CCCN(Cc3ncc[nH]3)C2)c1 (stereo not drawn)	22
CC(NC(=O)NCCCN(C)S(C)(=O)=O)c1ccc(F)cc1 (stereo not drawn)	-109
CCOc1ccccc1C1CCCN1 (stereo not drawn)	-8.92
Cn1c(CN2CC[C@](C)(O)C(C)(C)C2)cc2ccccc21	-28.6
CCn1cc(CNCCNc2ncc(Cl)cc2Cl)cn1	66.6
Cc1cc(CN(C)C2CCCN(Cc3noc(C)n3)C2)no1 (stereo not drawn)	-90.9
CN(C)S(=O)(=O)N(C)C(c1cccc(F)c1)c1ccccn1 (stereo not drawn)	-27.6

SMILES	INHIBITION [%]
CC(=O)N[C@@H]1CN(C2CCN(c3cccc(Cl)c3)CC2)C[C@H]1C(C)C	-10.3
O=C(c1ccccc1)N1CCCn2c(CN3CCCCC3)nnc2C1	-94.3
COCC(=O)N1CCOC2(CCCN(c3cnccn3)C2)C1 (stereo not drawn)	-88.3
Cn1cc(CN2CCCCC2c2ccc(-c3cnn(C)c3)nc2)cn1 (stereo not drawn)	-15.7
COCC1CN(S(=O)(=O)Cc2ccccc2)Cc2c1cnn2C (stereo not drawn)	-54.3
c1cncc(COc2ccccc2CNC2CCc3ncnn3C2)c1 (stereo not drawn)	-137
COc1cc2nc(NCc3cc(C)on3)nc(N)c2cc1OC	61.4
Cc1[nH]c2ccccc2c1-c1ccnc(N[C@@H](C)CO)n1	-21.2
CS(=O)(=O)N1Cc2cnn(CC3CC3)c2C(COCC2CC2)C1 (stereo not drawn)	-13.5
O=C(C1CCC1)N1CCC(C2CCN(Cc3ccc(Cl)cc3)C2)CC1 (stereo not drawn)	65.6
O=C(C1CC1)N1CCC2(CC1)COCCN2Cc1ccc(F)cc1	-40.7
Cc1ccsc1CN(CCN(C)C)C(=O)c1ccccc1C#N	60.9
O=C(c1cccs1)N1C[C@H]2CCC[C@@]2(COCC2CCOCC2)C1	-18.1
O=C1N(Cc2cccc(F)c2F)CCCC1(O)CNCc1ccccn1 (stereo not drawn)	4.26
COc1ccccc1CCN1CCCC(CN(C)Cc2c[nH]c(C)n2)C1 (stereo not drawn)	67.4
CC(CN1CCC(c2ccccc2)CC1)n1cnc2ccccc21 (stereo not drawn)	3.15
O=C(c1ccsc1)N1CCc2ncc(Cn3cncn3)n2CC1	-17.9
CC(C)n1cc(C(=O)NCCN(C)C)c2n[nH]c(=O)c-2c1	-36.6
Cc1nc(CN2CCC3(CC2)CC(=O)N(C)c2ccccc23)cs1	-87.3
CN(C)CCn1ccnc1C1CCCN(c2cc(N)ncn2)C1 (stereo not drawn)	-52.8
CCN(C1CCN(Cc2ncc(C(C)(C)C)o2)CC1)S(C)(=O)=O	-26.2
Cc1cc(Oc2ccccc2)nc(C2CCCCN2)n1 (stereo not drawn)	-17.4
CN(C)c1nc2c(c(N3CCC4(CC3)CNC(=O)C4)n1)CCCC2	-6.41

SMILES	INHIBITION [%]
CCn1cnnc1CNC(=O)N1CCN(c2ccccc2OC)CC1	-69.5
Cn1cc(C(NCc2ccc(F)cc2)c2cccc(F)c2)cn1 (stereo not drawn)	13.6
CN1CCC(N(C)C[C@H]2CC[C@@H](Cc3cccc(O)c3)O2)CC1	57.5
CC(C)n1ccnc1CN1CCCN(C(=O)c2cc(Cl)c[nH]2)CC1	39
Cc1ccc(CN2CCc3nnc(COCCN(C)C)n3CC2)o1	-116
c1cncc(COCc2n[nH]c3c2CN(Cc2ccco2)C3)c1	-89.3
O=c1occ(CN2CCSCC2)c(O)c1CN1CCCC1	-7.27
O=C(NCc1cnn2cccnc12)c1cccc(CC2CCNCC2)c1	66.1
NC(=O)C1(Cc2ccccc2-c2cncnc2)CCCNC1 (stereo not drawn)	-114
CC(C)c1nnc2n1CCN(C(=O)c1cc(Cl)c[nH]1)C2	5.02
OC1CCN(c2ccnc(NCCc3ccccc3Cl)n2)CC1	-50.8
NC1CCCCN(Cc2ccccc2CS(=O)(=O)c2ccccc2)C1 (stereo not drawn)	55.9
CCc1nc(C)cn1C(=O)Nc1ccc(F)cc1	-11.7
CCCOc1ccc(CNc2cncc(-n3cccn3)n2)cc1	-99.4
CCOC(=O)N1CCN(C(=O)c2cc(OCC)c3ccoc3c2)CC1	-79
COc1ccccc1-c1nccnc1C1CCN(C(C)=O)CC1	-20.5
Cc1noc(C)c1-c1cccc(CC2CCN(C(=O)c3cscn3)C2)n1 (stereo not drawn)	-100
CCOc1ccc(CNC(=O)N(C)CC(C)(C)O)cc1C	-65.1
CCC1=NC2(CCC(C(=O)Nc3ccc(C)nc3)CC2)C(=O)N1C (stereo not drawn)	-28.2
O=C(Nc1cccnc1)NC1CCN(c2ccccc2OC(F)F)C1 (stereo not drawn)	16
COCCNC(=O)c1ccc2c(=O)n3c(nc2c1)CCCC3	-68
CCn1cc(S(=O)(=O)N2CCC(C)Sc3ccccc32)cn1 (stereo not drawn)	-0.433
